Experimental data published in PubChem BioAssay AID1159580 (chemical genetic matrix, 2015).
About 2,000 (36%) of roughly 5,500 compounds were called active. Inconclusive results (about 18%) are left out. The list shows a part of the results. Values without a mark were called inactive. No stated cut-off is given here; in the data, active means normalized growth mostly below about 0.91 (no sharp cut-off); inconclusive means no clear call, values can overlap the other calls; inactive means mostly above about 0.92.

Assay: chemical genetic growth profiling, strain panel (AID 1159580);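 further: tested at 20 µM; growth read once vehicle control cultures reached saturation at 30 °C; 1 = growth at the plate median or of vehicle wells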
Conditions: S. cerevisiae deletion strains, growth OD
[1] = locus YAL013W, strain DEP1, stronger effect = lower value
[2] = locus YBR229C, strain ROT2, stronger effect = lower value
[3] = locus YDL101C, strain DUN1, stronger effect = lower value
[4] = locus YDR150W, strain NUM1, stronger effect = lower value
[5] = locus YEL061C, strain CIN8, stronger effect = lower value
[6] = locus YGR078C, strain PAC10, stronger effect = lower value
[7] = locus YHR030C, strain SLT2, stronger effect = lower value
[8] = locus YHR087W, strain rtc3, stronger effect = lower value
[9] = locus YJL187C, strain SWE1, stronger effect = lower value
[10] = locus YJR043C, strain POL32, stronger effect = lower value
[11] = locus YJR075W, strain HOC1, stronger effect = lower value
[12] = locus YLR039C, strain RIC1, stronger effect = lower value
[13] = locus YLR058C, strain SHM2 (second series), stronger effect = lower value
[14] = locus YLR085C, strain ARP6, stronger effect = lower value
[15] = locus YLR262C, strain YPT6, stronger effect = lower value
[16] = locus YML094W, strain GIM5, stronger effect = lower value
[17] = locus YMR219W, strain ESC1, stronger effect = lower value
[18] = locus YMR263W, strain SAP30, stronger effect = lower value
[19] = locus YNL153C, strain GIM3, stronger effect = lower value
[20] = locus YNL298W, strain CLA4 (second series), stronger effect = lower value
[21] = locus YNL322C, strain KRE1, stronger effect = lower value
[22] = locus YNR030W, strain Alg12, stronger effect = lower value
[23] = locus YPL055C, strain LGE1, stronger effect = lower value
[24] = locus YPL241C, strain CIN2, stronger effect = lower value
[25] = locus YPR135W, strain CTF4, stronger effect = lower value
[26] = locus YCL061C, strain MRC1, stronger effect = lower value

Cc1ccc(Oc2ccc(C)cc2)cc1
normalized growth [1]: 0.993
normalized growth [2]: 0.999
normalized growth [3]: 1.01
normalized growth [4]: 0.999
normalized growth [5]: 0.976
normalized growth [6]: 1
normalized growth [7]: 0.663 (active)
normalized growth [8]: 1.03
normalized growth [9]: 0.993
normalized growth [10]: 0.992
normalized growth [11]: 1.01
normalized growth (locus YKL190W, strain CNB1, stronger effect = lower value): 1
normalized growth [12]: 0.897
normalized growth [13]: 0.991
normalized growth [14]: 0.864
normalized growth [15]: 0.889
normalized growth [16]: 1.06
normalized growth [17]: 1
normalized growth [18]: 0.969
normalized growth (locus YNL128W, strain TEP1, stronger effect = lower value): 0.995
normalized growth [19]: 0.999
normalized growth [20]: 0.96
normalized growth [21]: 0.993
normalized growth [22]: 0.962
normalized growth [23]: 1.02
normalized growth [24]: 0.936
normalized growth [25]: 0.912

Cc1ccc2cc(C)c(C)cc2c1
normalized growth [1]: 0.994
normalized growth [2]: 0.991
normalized growth [26]: 0.992
normalized growth [3]: 1.02
normalized growth [4]: 1.05
normalized growth [5]: 1
normalized growth [6]: 0.99
normalized growth [7]: 0.729
normalized growth [8]: 1.01
normalized growth [9]: 0.993
normalized growth [10]: 0.989
normalized growth [11]: 0.961
normalized growth [12]: 0.897
normalized growth [13]: 0.992
normalized growth [14]: 0.949
normalized growth [15]: 0.831
normalized growth [16]: 1
normalized growth [17]: 1.01
normalized growth [18]: 1
normalized growth (locus YMR307W, strain GAS1, stronger effect = lower value): 0.742
normalized growth [19]: 0.952
normalized growth [20]: 0.957
normalized growth [21]: 0.985
normalized growth [22]: 0.958
normalized growth (locus YOL006C, strain TOP1, stronger effect = lower value): 0.902
normalized growth [23]: 1.02
normalized growth [24]: 0.995
normalized growth [25]: 0.899

CC(C)(N=NC(C)(C)C(=N)N)C(=N)N
normalized growth (locus YAL021C, strain ccr4, stronger effect = lower value): 0.995
normalized growth (locus YAL026C, strain drs2, stronger effect = lower value): 1.05
normalized growth (locus YAL030W, strain snc1, stronger effect = lower value): 1.02
normalized growth (locus YBL061C, strain skt5, stronger effect = lower value): 1.02
normalized growth (locus YBR009C, strain hhf1, stronger effect = lower value): 1.07
normalized growth (locus YBR023C, strain chs3, stronger effect = lower value): 1.02
normalized growth (locus YBR171W, strain sec66, stronger effect = lower value): 1.03
normalized growth (locus YBR231C, strain swc5, stronger effect = lower value): 1.04
normalized growth (locus YBR279W, strain paf1, stronger effect = lower value): 1.03
normalized growth (locus YCL011C, strain gbp2, stronger effect = lower value): 1.03
normalized growth (locus YCL016C, strain dcc1, stronger effect = lower value): 1.03
normalized growth [26]: 1.03
normalized growth (locus YCL069W, strain vba3, stronger effect = lower value): 1.02
normalized growth (locus YCR088W, strain abp1, stronger effect = lower value): 1.02
normalized growth (locus YDL005C, strain med2, stronger effect = lower value): 1.03
normalized growth (locus YDL040C, strain nat1, stronger effect = lower value): 1.02
normalized growth (locus YDR001C, strain nth1, stronger effect = lower value): 1.02
normalized growth (locus YDR069C, strain doa4, stronger effect = lower value): 1.03
normalized growth (locus YDR137W, strain rgp1, stronger effect = lower value): 0.998
normalized growth (locus YDR159W, strain sac3, stronger effect = lower value): 1.05
normalized growth (locus YDR195W, strain ref2): 1
normalized growth (locus YDR297W, strain sur2, stronger effect = lower value): 1.02
normalized growth (locus YDR334W, strain swr1, stronger effect = lower value): 1.03
normalized growth (locus YDR335W, strain msn5, stronger effect = lower value): 1.02
normalized growth (locus YDR392W, strain spt3, stronger effect = lower value): 0.98
normalized growth (locus YEL003W, strain gim4, stronger effect = lower value): 1.03
normalized growth (locus YEL037C, strain rad23, stronger effect = lower value): 1.02
normalized growth (locus YEL061C, strain CIN8 (second series), stronger effect = lower value): 1.02
normalized growth (locus YER015W, strain faa2, stronger effect = lower value): 1.03
normalized growth (locus YER016W, strain bim1, stronger effect = lower value): 1.04
normalized growth (locus YER111C, strain swi4, stronger effect = lower value): 1.03
normalized growth (locus YER155C, strain BEM2 (second series), stronger effect = lower value): 1.03
normalized growth (locus YFR010W, strain ubp6, stronger effect = lower value): 1.03
normalized growth (locus YGL167C, strain pmr1, stronger effect = lower value): 1.03
normalized growth (locus YGL173C, strain kem1, stronger effect = lower value): 1.05
normalized growth (locus YGL227W, strain vid30, stronger effect = lower value): 1.02
normalized growth (locus YGL240W, strain doc1, stronger effect = lower value): 1.04
normalized growth (locus YGL253W, strain hxk2, stronger effect = lower value): 1.01
normalized growth (locus YHR013C, strain ard1, stronger effect = lower value): 1.05
normalized growth (locus YHR027C, strain rpn1, stronger effect = lower value): 1.03
normalized growth [7]: 0.971
normalized growth (locus YHR079C, strain IRE1, stronger effect = lower value): 0.971
normalized growth (locus YHR142W, strain chs7, stronger effect = lower value): 0.965
normalized growth (locus YJL092W, strain hpr5, stronger effect = lower value): 1.03
normalized growth (locus YJL095W, strain BCK1 (second series), stronger effect = lower value): 1.02
normalized growth (locus YJL095W, strain BCK1, stronger effect = lower value): 0.969
normalized growth (locus YJL115W, strain asf1, stronger effect = lower value): 1.02
normalized growth (locus YJL129C, strain trk1, stronger effect = lower value): 1.03
normalized growth (locus YJL154C, strain vps35, stronger effect = lower value): 1.02
normalized growth (locus YJL164C, strain tpk1, stronger effect = lower value): 1.02
normalized growth (locus YJL166W, strain qcr8, stronger effect = lower value): 1.01
normalized growth [9]: 1.02
normalized growth (locus YJR066W, strain TOR1, stronger effect = lower value): 0.896
normalized growth (locus YKL160W, strain elf1, stronger effect = lower value): 0.99
normalized growth (locus YKR026C, strain gcn3, stronger effect = lower value): 1.02
normalized growth (locus YKR091W, strain srl3, stronger effect = lower value): 1.02
normalized growth (locus YLL001W, strain dnm1, stronger effect = lower value): 1.03
normalized growth (locus YLL026W, stronger effect = lower value): 1.02
normalized growth (locus YLL041C, strain sdh2, stronger effect = lower value): 1.02
normalized growth (locus YLR027C, strain aat2, stronger effect = lower value): 1.03
normalized growth (locus YLR113W, strain HOG1, stronger effect = lower value): 0.985
normalized growth (locus YLR221C, strain rsa3, stronger effect = lower value): 1.02
normalized growth (locus YLR258W, strain gsy2, stronger effect = lower value): 1.04
normalized growth (locus YLR262C, strain YPT6 (second series), stronger effect = lower value): 1.03
normalized growth (locus YLR320W, strain mms22, stronger effect = lower value): 1.07
normalized growth (locus YLR342W, strain FKS1, stronger effect = lower value): 1.03
normalized growth (locus YLR357W, strain rsc2, stronger effect = lower value): 1.06
normalized growth (locus YLR370C, strain arc18, stronger effect = lower value): 1.03
normalized growth (locus YLR384C, strain iki3, stronger effect = lower value): 1.02
normalized growth (locus YML120C, strain ndi1, stronger effect = lower value): 1.04
normalized growth (locus YMR058W, strain fet3, stronger effect = lower value): 1.03
normalized growth (locus YMR125W, strain sto1, stronger effect = lower value): 1.04
normalized growth (locus YMR129W, stronger effect = lower value): 1.01
normalized growth (locus YMR205C, strain PFK2, stronger effect = lower value): 1.08
normalized growth (locus YMR231W, strain pep5, stronger effect = lower value): 1.02
normalized growth (locus YNL071W, strain lat1, stronger effect = lower value): 1.02
normalized growth (locus YNL183C, strain NPR1, stronger effect = lower value): 0.906
normalized growth (locus YNL209W, strain ssb2, stronger effect = lower value): 1.03
normalized growth (locus YNL248C, strain rpa49, stronger effect = lower value): 0.99
normalized growth (locus YNL322C, strain KRE1 (second series), stronger effect = lower value): 1.01
normalized growth (locus YNR049C, strain mso1, stronger effect = lower value): 1.02
normalized growth (locus YOR001W, strain rrp6, stronger effect = lower value): 1.02
normalized growth (locus YOR070C, strain gyp1, stronger effect = lower value): 1.04
normalized growth (locus YOR080W, strain dia2, stronger effect = lower value): 1.03
normalized growth (locus YOR083W, strain WHI5, stronger effect = lower value): 0.988
normalized growth (locus YOR106W, strain vam3, stronger effect = lower value): 0.886
normalized growth (locus YOR231W, strain MKK1, stronger effect = lower value): 0.976
normalized growth (locus YOR265W, strain rbl2, stronger effect = lower value): 1.02
normalized growth (locus YOR270C, strain vph1, stronger effect = lower value): 1.02
normalized growth (locus YOR290C, strain snf2, stronger effect = lower value): 1
normalized growth (locus YPL051W, strain arl3, stronger effect = lower value): 1.01
normalized growth (locus YPL078C, strain atp4, stronger effect = lower value): 0.983
normalized growth (locus YPL106C, strain sse1, stronger effect = lower value): 1.05
normalized growth (locus YPL240C, strain hsp82, stronger effect = lower value): 1.01
normalized growth (locus YPL256C, strain CLN2, stronger effect = lower value): 0.979
